Source: PubChem
Compounds with a hit are over-represented: about 3.9% of the library has one in this group of screens.
Bead autofluor – flagged as autofluorescent in microsphere protease counterscreen; compound autofluorescence counterscreen, microsphere flow cytometry; hits give high values; fluorescence intensity (concentration not given with the values); actives 3.1% (n = 360,000); AID 624483; in the data active = fluorescence intensity above about 16000; inconclusive = no clear call, values can overlap the other calls
BoNT-A LC inh2 – BoNT/A light chain protease inhibitors, primary screen, biochemical, flow cytometry, MLPCN library; multiplex microsphere protease substrate cleavage; inhibition, % at 10 µM; actives 0.17% (n = 360,000); note: plate controls were buffer without enzyme for full effect and enzyme alone for no effect
BoNT F protease – BoNT/F light chain protease inhibitors, primary screen, biochemical, flow cytometry, MLPCN library; inhibition, % at 10 µM; actives 0.22% (n = 360,000); AID 588497, 2011; Botulinum neurotoxin type F light chain protease (Clostridium botulinum); Multiplex microsphere protease cleavage assay; in the data active = inhibition above about 35%, passing the limit was not always enough; inconclusive = no clear call, values can overlap the other calls; note: plate controls were buffer without enzyme for full effect and enzyme alone for no effect
Anthrax LF prot – Bacillus anthracis LF protease inhibitors, primary screen, biochemical, multiplex microsphere, MLPCN library | AID 588501, 2011 | inhibition, % at 10 µM | actives 0.12% (n = 360,000) | multiplex microsphere protease cleavage assay; note: plate controls were buffer without enzyme for full effect and enzyme alone for no effect
3CLpro inhibitor – SARS-CoV 3CLpro protease inhibitors, primary screen, biochemical, quenched FRET; actives 0.14% (n = 290,000); inhibition, % at 6 µM; recombinant SARS-CoV 3CLpro, quenched FRET peptide cleavage; Replicase polyprotein 1ab (Severe acute respiratory syndrome coronavirus), P0C6X7; in the data active = inhibition above about 12%
VHR inh abs – VHR1 phosphatase inhibitors, primary screen, biochemical, absorbance, uHTS; actives 0.52% (n = 290,000); inhibition, % at 13.3 µM; recombinant VHR phosphatase, pNPP absorbance; Dual specificity protein phosphatase 3 (Homo sapiens), P51452; in the data active = inhibition above about 50%
Target sequence (P51452 whole entry, looked up): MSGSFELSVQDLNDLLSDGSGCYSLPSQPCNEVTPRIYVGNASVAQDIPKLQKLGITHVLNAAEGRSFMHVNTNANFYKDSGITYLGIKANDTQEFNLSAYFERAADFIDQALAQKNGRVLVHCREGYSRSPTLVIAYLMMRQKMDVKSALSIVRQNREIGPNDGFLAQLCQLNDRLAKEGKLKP
Numbers without * were called inactive. Cut-off read from the data, not from the text of the source, unless noted: active = inhibition above about 30%; inconclusive = no clear call, values can overlap the other calls; inactive = below that.

Results for Cc1ccc(C2=NN(C(=O)CNCCO)C(c3cccs3)C2)cc1 (stereo not drawn) ?
Bead autofluor: 4882; BoNT-A LC inh2: 1; BoNT F protease: 0; Anthrax LF prot: 1; 3CLpro inhibitor: 5; VHR inh abs: 4

Results for O=C(NCCCN1CCCC1=O)c1cccc(C(F)(F)F)c1 ?
Bead autofluor: 20148*; BoNT-A LC inh2: inconclusive; BoNT F protease: 2; Anthrax LF prot: 3; 3CLpro inhibitor: 2; VHR inh abs: -11

What do the screens show for `Fc1cccc(/C=N/NC(=S)Nc2ccccc2Cl)c1`?
Bead autofluor: 2012; BoNT-A LC inh2: 0; BoNT F protease: -3; Anthrax LF prot: -3; 3CLpro inhibitor: 4; VHR inh abs: 43

What do the screens show for `CC1=C(C(=O)N(C(C)C)C(C)C)CC(CC(=O)NCc2ccco2)C(=O)N1Cc1ccccc1` (stereo not drawn)?
Bead autofluor: 6037; BoNT-A LC inh2: 0; BoNT F protease: 1; Anthrax LF prot: -4

Results for Nc1nc2c(ncn2[C@@H]2O[C@H](CNS(=O)(=O)C3CC3)[C@@H](O)[C@H]2O)c(=O)[nH]1 ?
Bead autofluor: 4390; BoNT-A LC inh2: 0; BoNT F protease: -16; Anthrax LF prot: -6

How did Cc1nc2c(sc(=S)n2Cc2ccco2)c(=O)n1CC(=O)Nc1cc(F)ccc1F do in these assays?
Bead autofluor: 5955; BoNT-A LC inh2: -3; BoNT F protease: 0; Anthrax LF prot: 3; 3CLpro inhibitor: 0; VHR inh abs: 17

How did COc1ccccc1NC(=O)CSc1nnc(-c2ccco2)n1Cc1ccco1 do in these assays?
Bead autofluor: 19643*; BoNT-A LC inh2: 0; BoNT F protease: -1; Anthrax LF prot: 0; 3CLpro inhibitor: -4; VHR inh abs: 18

How did COc1cccc(-c2cc(C(=O)Nc3ccc(OC)c(OC)c3)no2)c1 do in these assays?
Bead autofluor: 19835*; BoNT-A LC inh2: 1; BoNT F protease: 1; Anthrax LF prot: -1; 3CLpro inhibitor: -2; VHR inh abs: 17

How did O=C(c1ccco1)N(Cc1cccc([N+](=O)[O-])c1)c1ccc(Br)cc1 do in these assays?
Bead autofluor: 1989; BoNT-A LC inh2: -1; BoNT F protease: -2; Anthrax LF prot: -1; 3CLpro inhibitor: 5; VHR inh abs: 1

What do the screens show for `CCOc1cc(NC(=O)C2CCCO2)c(OCC)cc1NC(C)=O` (stereo not drawn)?
Bead autofluor: 17626*; BoNT-A LC inh2: -3; BoNT F protease: -8; Anthrax LF prot: -3; 3CLpro inhibitor: -2; VHR inh abs: 2

What do the screens show for `COc1ccc2cc(CN(Cc3cccnc3)Cc3nnnn3Cc3ccccc3)c(=O)[nH]c2c1`?
3CLpro inhibitor: -2; VHR inh abs: 50

What do the screens show for `O=C(NCCN1CCOCC1)c1ccc(NC(=O)c2ccc(Br)o2)cc1`?
Bead autofluor: 5974; BoNT-A LC inh2: 0; BoNT F protease: -1; Anthrax LF prot: 0

Results for Cc1ccc(NC(=S)N(Cc2ccc(Cl)cc2)Cc2ccc(C(=O)O)cc2)cc1Cl ?
Bead autofluor: 3211; BoNT-A LC inh2: -1; BoNT F protease: -2; Anthrax LF prot: -6; 3CLpro inhibitor: 6; VHR inh abs: -6

Results for Cc1cccc(CNC(=O)c2ccc(NC(=O)C3=CSCCO3)cc2)c1 ?
Bead autofluor: 5162; BoNT-A LC inh2: 0; BoNT F protease: 6; Anthrax LF prot: 2; 3CLpro inhibitor: 1; VHR inh abs: 3

What do the screens show for `O=C(CCN1C(=O)c2ccccc2C1=O)Nc1sc2c(c1C(=O)NCc1ccco1)CCCC2`?
Bead autofluor: 23594*; BoNT-A LC inh2: inconclusive; BoNT F protease: -6; Anthrax LF prot: -10; 3CLpro inhibitor: -4; VHR inh abs: 11

How did CC(=O)C1=C(c2ccccc2)NC(=O)NC1c1cccs1 (stereo not drawn) do in these assays?
Bead autofluor: 4057; BoNT-A LC inh2: 0; BoNT F protease: inconclusive; Anthrax LF prot: -6; 3CLpro inhibitor: 2; VHR inh abs: 22

Results for O=C(NC1CCCC1)C1CCN(C(=O)NCc2ccccc2)CC1 ?
Bead autofluor: 3349; BoNT-A LC inh2: -2; BoNT F protease: -6; Anthrax LF prot: 1; 3CLpro inhibitor: -2; VHR inh abs: 54*

Results for COc1cc(C(O)P(=O)(OC2CCCCC2)c2ccc(N(C)C)cc2)cc(OC)c1OC (stereo not drawn) ?
Bead autofluor: 16951*; BoNT-A LC inh2: -2; BoNT F protease: -4; Anthrax LF prot: -3; 3CLpro inhibitor: 1; VHR inh abs: 25

What do the screens show for `N#CC1(NC(=O)CSc2nnc(C3CC3)n2C2CC2)CCCCC1`?
Bead autofluor: 4008; BoNT-A LC inh2: 0; BoNT F protease: 2; Anthrax LF prot: 7

What do the screens show for `O=C(NC1CCCC1)C(c1ccc(F)cc1)N(C(=O)c1csnn1)C1CC1` (stereo not drawn)?
Bead autofluor: 3837; BoNT-A LC inh2: 2; BoNT F protease: 5; Anthrax LF prot: 5; 3CLpro inhibitor: 3; VHR inh abs: 2

Results for Cc1cccc(CCNC(=O)C2CCN(S(=O)(=O)c3ccccc3)CC2)c1 ?
Bead autofluor: 4382; BoNT-A LC inh2: 0; BoNT F protease: -3; Anthrax LF prot: -3; 3CLpro inhibitor: 5; VHR inh abs: 6

Results for N/C(Cc1ccc([N+](=O)[O-])cc1)=N\OC(=O)c1ccccc1F ?
Bead autofluor: 3788; BoNT-A LC inh2: 0; BoNT F protease: -11; Anthrax LF prot: -4; 3CLpro inhibitor: -4; VHR inh abs: 57*

Results for CCOc1ccc(CN2CCN(S(=O)(=O)c3ccc(NC(C)=O)cc3)CC2)cc1 ?
Bead autofluor: 5462; BoNT-A LC inh2: 0; BoNT F protease: 5; Anthrax LF prot: 0; 3CLpro inhibitor: -1; VHR inh abs: 15

How did Nc1nc(Cl)cc(N2CCCC2)n1 do in these assays?
Bead autofluor: 4619; BoNT-A LC inh2: -1; BoNT F protease: -5; Anthrax LF prot: -7; 3CLpro inhibitor: -1; VHR inh abs: -1

How did Cc1cc(Cl)c(S(=O)(=O)NC(C(=O)O)C(C)C)cc1OCC(=O)NC1CCCCC1 (stereo not drawn) do in these assays?
Bead autofluor: 20262*; BoNT-A LC inh2: inconclusive; BoNT F protease: -7; Anthrax LF prot: -4; 3CLpro inhibitor: 2; VHR inh abs: 12

What do the screens show for `O=C(N/N=C/c1cccnc1)/C(=C\c1cccs1)NC(=O)c1ccccc1`?
Bead autofluor: 2015; BoNT-A LC inh2: -1; BoNT F protease: -4; Anthrax LF prot: -3; 3CLpro inhibitor: -6; VHR inh abs: 1

Results for Cc1ccnc(NS(=O)(=O)c2ccc(N=CC3=C(O)CC(C)(C)CC3=O)cc2)n1 ?
Bead autofluor: 22067*; BoNT-A LC inh2: inconclusive; BoNT F protease: 2; Anthrax LF prot: -1; 3CLpro inhibitor: 4; VHR inh abs: 13

Results for Cc1ccc(CNCCC2=CCCCC2)cc1 ?
Bead autofluor: 16821*; BoNT-A LC inh2: inconclusive; BoNT F protease: -12; Anthrax LF prot: -6; 3CLpro inhibitor: -1; VHR inh abs: 10

How did O=C(CSc1nc2ccccc2n1CC(=O)N1CCCC1)Nc1nccs1 do in these assays?
Bead autofluor: 23314*; BoNT-A LC inh2: -1; BoNT F protease: -2; Anthrax LF prot: -1; 3CLpro inhibitor: -1; VHR inh abs: 6

How did CCCC(=O)Nc1ccccc1NC(=O)CCC do in these assays?
Bead autofluor: 4052; BoNT-A LC inh2: 0; BoNT F protease: 6; Anthrax LF prot: -5; 3CLpro inhibitor: -1; VHR inh abs: 6
